We go through five molecules from PubChem BioAssay.

The nature of assay [1]: antimalarial activity against Dd2 strain (AID 2302;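 active means growth inhibition above 50% at the single 2 µM test dose, taken to imply half-maximal potency below 2 µM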;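 further: 0% = DMSO untreated growth and 100% = chloroquine plus artemisinin killed control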). Conditions: P. falciparum Dd2 in RBCs, LDH growth readout, 72 h; at 2 µM; stronger effect = higher value.
Assay [2] can be described thus: human hepatoma cell viability loss – ATP luminescence, cytotoxicity control for P. falciparum antimalarial project, primary screen (AID 2303;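 active means inhibition above 50%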;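 further: 0% = DMSO wells and 100% = digitonin-killed cells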). The settings on record: HepG2 viability, 24-48 h, at 10 µM, stronger effect = higher value.
Assay [3] concerns the target L-lactate dehydrogenase (Plasmodium falciparum (isolate CDC / Honduras)) (UniProt Q27743). As to the kind of experiment: PfLDH activity inhibition – cell lysate, 3D7 strain, counter-screen for P. falciparum growth inhibition project (AID 2304).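 Further: 0% = vehicle and 100% = reference inhibitor.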 Conditions: P. falciparum 3D7 crude extract, LDH APAD/NBT absorbance; at 2 µM; stronger effect = higher value. (Counterscreens check selectivity or assay interference.)

Assay [4] is described as follows: inhibition of 3D7 malaria parasite growth – strain 3D7 (AID 2306).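 Further: 0% = DMSO wells and 100% = chloroquine plus artemisinin control wells.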 The settings on record: P. falciparum 3D7 erythrocytic growth, LDH absorbance, 72 h; at 2 µM; stronger effect = higher value.
In assay [5] the target is Calcium-dependent protein kinase 1 (Plasmodium falciparum (isolate 3D7)) (UniProt P62344). The assay can be described thus: PfCDPK1 kinase inhibitors, biochemical, TCAMS library (AID 1159585; cut-off not given, nearly all actives have IC50 up to about 0.98 µM;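 further: inhibitors leave more ATP so luminescence rises with inhibition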). Conditions: recombinant PfCDPK1, Kinase-Glo ATP depletion luminescence.
Sequence of Calcium-dependent protein kinase 1 (Plasmodium falciparum (isolate 3D7)) (P62344 whole entry, looked up): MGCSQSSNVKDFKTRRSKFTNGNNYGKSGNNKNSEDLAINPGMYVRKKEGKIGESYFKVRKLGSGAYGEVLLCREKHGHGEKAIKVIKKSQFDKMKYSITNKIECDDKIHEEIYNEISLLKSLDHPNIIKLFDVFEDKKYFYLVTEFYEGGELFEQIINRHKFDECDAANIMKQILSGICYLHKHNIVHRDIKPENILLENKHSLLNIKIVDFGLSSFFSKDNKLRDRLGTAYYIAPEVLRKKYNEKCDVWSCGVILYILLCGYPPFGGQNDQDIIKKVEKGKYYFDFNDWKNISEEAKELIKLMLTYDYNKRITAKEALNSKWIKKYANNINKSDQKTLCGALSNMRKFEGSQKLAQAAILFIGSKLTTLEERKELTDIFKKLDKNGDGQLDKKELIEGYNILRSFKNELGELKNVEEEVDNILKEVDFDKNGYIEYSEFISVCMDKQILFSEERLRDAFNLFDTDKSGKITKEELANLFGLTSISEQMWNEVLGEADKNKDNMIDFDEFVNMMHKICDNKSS
Assay [6] addresses Plasmodium falciparum protein kinase 6 (PK6, PF3D7_1337100) (UniProt Q8IDW1). The assay can be described thus: PfPK6 kinase inhibitors, biochemical, TCAMS library (AID 1159586). Conditions: recombinant PfPK6, Kinase-Glo ATP depletion luminescence.
Assay [7] addresses Protein kinase 7 (PK7), Plasmodium falciparum 3D7 (PF3D7_0213400) (UniProt Q7YTF7). The assay can be described thus: inhibition of Plasmodium PK7 catalytic activity – biochemical, TCAMS antimalarial set, Kinase-Glo luminescence (AID 1159587). Conditions: recombinant PfPK7, Kinase-Glo ATP depletion luminescence. Background: Kinase-Glo measures the ATP left after a reaction by luminescence.

Assay [8] concerns the target Calcium-dependent protein kinase 4 (Plasmodium falciparum (isolate 3D7)) (UniProt Q8IBS5). As to the kind of experiment: PfCDPK4 kinase inhibitors, biochemical, TCAMS library (AID 1159588; cut-off not given, nearly all actives have IC50 up to about 0.91 µM). The settings on record: recombinant PfCDPK4, Kinase-Glo ATP depletion luminescence.

Each structure is given as a SMILES string. A number with no mark means an inactive call. For some of these results: Results with a measured potency or affinity are listed apart. The source made the active and inactive calls. Unless noted, how the calls were made is not given here.

By inhibition is commonly meant the drop in the measured response relative to a control, in per cent.

Sequence of Protein kinase 7 (PK7), Plasmodium falciparum 3D7 (PF3D7_0213400) (Q7YTF7 1-343): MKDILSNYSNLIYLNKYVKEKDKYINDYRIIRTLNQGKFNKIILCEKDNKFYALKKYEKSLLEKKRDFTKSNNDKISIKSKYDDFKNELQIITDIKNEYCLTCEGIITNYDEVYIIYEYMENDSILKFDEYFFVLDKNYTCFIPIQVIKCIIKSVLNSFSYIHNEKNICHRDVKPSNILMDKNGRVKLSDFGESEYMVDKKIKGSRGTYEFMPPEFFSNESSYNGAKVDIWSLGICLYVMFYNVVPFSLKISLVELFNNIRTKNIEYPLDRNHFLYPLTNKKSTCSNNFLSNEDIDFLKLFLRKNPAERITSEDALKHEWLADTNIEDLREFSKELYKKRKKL
Sequence of Plasmodium falciparum protein kinase 6 (PK6, PF3D7_1337100) (Q8IDW1 1-305): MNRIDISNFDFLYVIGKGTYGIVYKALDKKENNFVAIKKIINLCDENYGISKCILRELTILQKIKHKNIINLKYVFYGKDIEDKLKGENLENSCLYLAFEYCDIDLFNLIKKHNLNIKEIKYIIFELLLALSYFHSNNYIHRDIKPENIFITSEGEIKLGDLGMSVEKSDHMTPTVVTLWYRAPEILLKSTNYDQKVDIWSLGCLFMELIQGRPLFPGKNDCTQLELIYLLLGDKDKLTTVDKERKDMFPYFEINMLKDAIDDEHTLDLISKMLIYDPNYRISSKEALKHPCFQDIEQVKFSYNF
Sequence of L-lactate dehydrogenase (Plasmodium falciparum (isolate CDC / Honduras)) (Q27743 whole entry, looked up): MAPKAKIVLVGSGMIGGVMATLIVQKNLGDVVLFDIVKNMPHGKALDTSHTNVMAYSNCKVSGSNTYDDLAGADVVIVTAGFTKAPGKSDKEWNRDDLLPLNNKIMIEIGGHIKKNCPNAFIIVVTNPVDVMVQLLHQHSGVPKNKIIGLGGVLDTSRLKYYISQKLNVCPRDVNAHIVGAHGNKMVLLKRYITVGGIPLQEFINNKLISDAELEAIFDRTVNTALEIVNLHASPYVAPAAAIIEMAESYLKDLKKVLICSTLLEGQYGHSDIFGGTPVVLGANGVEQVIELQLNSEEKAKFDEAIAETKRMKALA
Sequence of Calcium-dependent protein kinase 4 (Plasmodium falciparum (isolate 3D7)) (Q8IBS5 whole entry, looked up): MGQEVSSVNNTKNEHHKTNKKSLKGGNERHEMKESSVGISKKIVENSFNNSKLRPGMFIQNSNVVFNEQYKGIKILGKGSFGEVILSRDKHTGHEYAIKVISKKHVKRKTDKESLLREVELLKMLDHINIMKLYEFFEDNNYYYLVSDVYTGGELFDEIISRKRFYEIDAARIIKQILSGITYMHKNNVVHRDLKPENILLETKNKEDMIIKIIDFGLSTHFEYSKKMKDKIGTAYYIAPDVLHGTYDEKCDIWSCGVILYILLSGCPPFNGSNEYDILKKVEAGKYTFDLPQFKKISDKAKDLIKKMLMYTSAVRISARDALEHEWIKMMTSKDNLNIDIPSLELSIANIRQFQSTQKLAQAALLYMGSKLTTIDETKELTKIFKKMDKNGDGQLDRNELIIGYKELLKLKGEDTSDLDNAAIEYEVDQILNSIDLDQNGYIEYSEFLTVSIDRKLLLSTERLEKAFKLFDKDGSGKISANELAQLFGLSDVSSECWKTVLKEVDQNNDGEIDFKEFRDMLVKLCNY

On to `Cc1ccc(/C=C/C(=O)NCCCCCN2CCC(c3c[nH]c4ccccc34)CC2)cc1`, for which the figures for the growth inhibition in assay [1] and in assay [4] were 7% and 86% (active), respectively. Moreover, the figures for the inhibition in assay [2] and in assay [3] were 36% and 0%, respectively. Also, the result in assay [5], in assay [6], in assay [7] and in assay [8] was inactive.
As to `CCCCCCCc1c(C)[nH]c2c(OC)cccc2c1=O`, the growth inhibition was 85% (active) in assay [1] and 89% (active) in assay [4]. The figures for the inhibition in assay [2] and in assay [3] were -5% and 5%, respectively. For the same molecule, the result in assay [5], in assay [6], in assay [7] and in assay [8] was inactive.
With `Cc1nnc2c(NC(=O)NC3CCCC3)cc3ccc(-c4cccc(CN5CCN(C)CC5)c4)cc3n12`, the growth inhibition in assay [1] was 68% (active); in assay [4], 91% (active). Moreover, the inhibition in assay [2] was 54% (active); in assay [3], 2%. Further, the outcome in assay [5], in assay [6], in assay [7] and in assay [8] was inactive.
On to `CN(C)Cc1ccc(O)c(-c2ccc(C(C)(C)C)cc2)n1`, for which the values for the growth inhibition in assay [1] and in assay [4] were 25% and 86% (active), respectively. The results for the inhibition in assay [2] and in assay [3] were -1% and -5%, respectively. Further, the result in assay [5], in assay [6], in assay [7] and in assay [8] was inactive.
With `N[C@@H](Cc1ccc(O)cc1)C(=O)NC(c1ccccc1)c1c(O)ccc2ccccc12` (stereo not given in full), the growth inhibition in assay [1] and in assay [4] was 95% (active) throughout. The figures for the inhibition in assay [2] and in assay [3] were 6% and 2%, respectively. Besides, the outcome in assay [5], in assay [6], in assay [7] and in assay [8] was inactive.
